GLP-1R inv ag: qHTS of GLP-1 Receptor Inverse Agonists (Inhibition Mode) | Glucagon-like peptide 1 receptor (Homo sapiens), P43220 | HEK293 GLP-1R CRE-luciferase, luminescence, 24 h; GLP-1R form is constitutively active | Potency, µM (series often up to 38.3 µM), for the others: at the top dose activity change, negative = inhibition, actives largely listed as inhibitors | 410,000 tested, 1.6% active | AID 624417, 2012; note: % is set by controls: 0 for no effect and ±100 for the full control effect; nearly all actives have a fitted effect of over 55% in size
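Inverse agonists were sought by their lowering of basal cAMP reporter luciferase output in HEK293 cells stably carrying constitutively active human GLP-1R, after 24 h compound treatment.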
RGS4 inhibitor: Inhibitors of Regulator of G Protein Signaling (RGS) 4: qHTS. AID 504845, 2011. Potency, µM (highest dose often 114 µM), for the others: at the highest dose activity change, negative = inhibition, usual class: inhibitors. Transcreener GDP fluorescence polarization, RGS4-accelerated GTP hydrolysis. 390,000 tested, 0.039% active. Regulator of G-protein signaling 4 (Homo sapiens), P49798; note: % is set by controls: 0 for no effect and ±100 for the full control effect; nearly all actives have a fitted effect of over 75% in size
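MLSMR compounds (23 nl, pin-transferred) preincubated 10 min at room temperature with a 500nM (2x) first reagent, then RGS4 at 900nM (2x) plus Transcreener GDP mix added; fluorescence polarization (620/688 nm) read before and after 90 min at 30 °C.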
GLP1R cytotox: qHTS of GLP-1 Receptor Inverse Agonists: Cytotox Screen | 410,000 tested, 0.13% active | Potency, µM (titrated, usually from 38.3 µM), inactives show at the highest dose activity change, negative = inhibition, hits mostly inhibitors | HEK293 cAMP-luciferase reporter cells, luminescence, 24 h;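 note: loss of luciferase light is scored as toxicity; % is set by controls: 0 for no effect and ±100 for the full control effect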
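Compound-treated cells are incubated 24 hr at 37 deg C under 5% CO2 after a 12 hour attachment period, then luciferase detection reagent is added and luminescence is measured following 12 min at room temperature; lowered signal indicates toxicity.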
GLP1R ag: qHTS of GLP-1 Receptor Agonists; AID 624172, 2012; Potency, µM (top dose mostly 45.6 µM), for the others: at the highest dose activation, hits mostly activators; 380,000 tested, 0.007% active; Glucagon-like peptide 1 receptor (Homo sapiens), P43220; HEK293 GLP-1R CRE-luciferase, luminescence, 4-6 h; cells express a hypersensitive GLP-1R form; note: % of control where 0% means no effect
KAT2A inh: qHTS Assay for Inhibitors of GCN5L2 | GCN5L2 HAT assay, ThioGlo1 CoA-SH fluorescence | 390,000 tested, 0.21% active | Potency, µM (series often up to 58.9 µM), without a hit: top-dose activity change, negative = inhibition, hits mostly inhibitors | Histone acetyltransferase KAT2A (Homo sapiens), Q92830 | AID 504327, 2011; note: % is set by controls: 0 for no effect and ±100 for the full control effect
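Fluorescence readout, Ex340nm/Em540nm: ThioGlo1 (50uM final) reacts with free CoA thiol released as 20nM GCN5L2 acetylates H3(1-25) peptide (75uM) using acetyl-CoA (70uM). Compound and enzyme sat 15 min beforehand; 20 min room-temperature reaction.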
PTHR1 agonist: qHTS for PTHR1 Agonists: Primary Screen | Potency, µM (titrated, usually from 115 µM), for the others: at the top dose activation, actives largely listed as activators | 410,000 tested, 0.075% active | HEK293 GP2 PTHR1 cells, GloSensor cAMP luminescence, 1 h | Parathyroid hormone/parathyroid hormone-related peptide receptor (Homo sapiens), Q03431; note: nearly all actives have a fitted effect of over 55% in size
Target sequence (Q03431 whole entry, looked up): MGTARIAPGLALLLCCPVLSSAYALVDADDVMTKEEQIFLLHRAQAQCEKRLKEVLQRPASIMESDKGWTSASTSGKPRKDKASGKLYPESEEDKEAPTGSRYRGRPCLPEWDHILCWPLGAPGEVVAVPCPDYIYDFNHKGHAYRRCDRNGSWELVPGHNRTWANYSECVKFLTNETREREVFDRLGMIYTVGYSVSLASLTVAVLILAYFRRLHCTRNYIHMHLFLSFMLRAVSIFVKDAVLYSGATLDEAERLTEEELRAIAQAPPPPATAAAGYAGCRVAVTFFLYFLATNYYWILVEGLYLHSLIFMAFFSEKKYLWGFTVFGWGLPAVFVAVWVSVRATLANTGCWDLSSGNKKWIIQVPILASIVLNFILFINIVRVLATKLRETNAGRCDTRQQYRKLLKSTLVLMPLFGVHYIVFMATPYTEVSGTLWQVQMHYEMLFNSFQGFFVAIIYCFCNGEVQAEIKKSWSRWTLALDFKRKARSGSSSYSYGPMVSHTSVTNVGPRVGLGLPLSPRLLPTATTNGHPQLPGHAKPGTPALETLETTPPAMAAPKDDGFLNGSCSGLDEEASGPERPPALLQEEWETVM
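HEK-293-derived GP2 cells expressing PTHR1 and a GloSensor cAMP reporter, 3,000/well, plated overnight, given luciferin plus IBMX (each 0.5 mM as added) for 1 h at 37 °C, then compound for 1 h at 37 °C. Luminescence was read after 15 min at room temperature.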
Numbers without * were called inactive; i = inactive; ? = inconclusive; · = no result shown; [ ] = another dose, or the depositor's remark. The list is not random: actives were taken first. Their share in the collection is about 1.8%. Calls come from the whole dose curve; as a rule, active = well fitted curve in the direction sought with a large enough effect; inconclusive = small, poorly fitted or top-dose-only effect, or another doubt; inactive = no such curve, though single readings can be large; an effect the other way counts as inactive or inconclusive. Potency is the fitted concentration of half-maximal effect.

SMILES | GLP-1R inv ag | RGS4 inhibitor | GLP1R cytotox | GLP1R ag | KAT2A inh | PTHR1 agonist
CCc1ccccc1-n1nnnc1SCC(=O)Nc1ccc(N2CCN(C)CC2)cc1 | 1.8µM* | -4% | -8% | 7% | -4% | i
Cc1cccc(-c2nnc(SCc3ccc(C#N)cc3)n2Cc2ccco2)c1 | ? | -3% | ? | 1% | -7% | -25%
FC(F)(F)COc1cc(-c2nnc(SCc3ccccc3)n2Cc2ccco2)cc(OCC(F)(F)F)n1 | 10µM* | -12% | 5% | 13% | -6% | i
COc1ccc(C(=O)Nc2cccc(C(=O)OCc3cc(=O)n4nc(C5CC5)sc4n3)c2)cc1 | 6% | -25% | 5% | · | 29% | i
COCCN(C(=O)Cc1cccs1)C(C(=O)NCc1ccc(OC)cc1)c1ccc(C)cc1 (stereo not given) | ? | 8% | -1% | 0% | -6% | -13%[57.5 µM]
Cc1ccc(NS(=O)(=O)c2ccc(C(=O)N3CCC3)cc2)cc1 | -19% | -7% | 5% | 11% | ? | i
CC(C)N(Cc1nnc(-c2ccc(Cl)cc2)o1)C(=O)c1cc2ccccc2o1 | -15% | 3% | -1% | 22% | -6% | i
COc1ccc(CCNCC(=O)Nc2ccc(C)c(Br)c2)cc1OC | 11µM* | 1% | -10% | -3% | 0% | -16%
CC(C)(C)CC(=O)Nc1nnc(C(F)(F)F)s1 | ? | 6% | 6% | -4% | 1% | -11%[57.5 µM]
C/C(=N\NC(=O)c1cccc2ccccc12)c1ccccn1 | ? | 5% | ? | 2% | ? | -16%
C=CCOc1cccc(/C=C2\C(=O)N(Cc3ccc(C)cc3)C(C)=C2C(=O)OC)c1 | 4.5µM* | -19% | -26% | 9% | -5% | -17%
COc1ccc(CCN(C)CC(O)COC(c2ccc(F)cc2)c2ccc(F)cc2)cc1OC (stereo not given) | 5µM* | 14% | ? | 20% | -16% | i
CCCCOC1CC(c2ccc(OCc3ccc(OC)cc3)c(OC)c2)N(C)O1 (stereo not given) | 10µM* | -2% | -17% | 11% | -9% | -33%
CCc1ccc(OCC(=O)Nc2ccc(S(=O)(=O)N3CCCC3)cc2)c(Br)c1 | -2% | -23% | -28% | -17% | -18% | 0%[57.5 µM]
COc1ccc(C2CC(=O)N(Cc3ccc(F)cc3)c3ccccc3S2)cc1OC (stereo not given) | 16% | 18% | 3% | -6% | -3% | -29%
COC(=O)CN1C(=O)[C@@H]2[C@H](C1=O)[C@@H]1CC(C(=O)OC)=C[C@@H](C(=O)OC)C3C1=C(C(=O)C31CCCCC1)[C@@H]2C (stereo not given in full) | · | 14% | · | · | · | ·
COc1ccc(Oc2c(C=O)c3ccccc3n2C)cc1 | 10µM* | 10% | -16% | -4% | -13% | 18%[57.5 µM]
CCOC(=O)c1cnc2ccc(Cl)cc2c1Nc1ccc(OCC)cc1 | ? | 10% | 2% | · | 8% | -13%
COc1ccc(-c2ccc(C(=O)NCc3ccco3)c3occc23)c(C)c1 | ? | · | -9% | 13% | · | -70%
Cc1ccc(NC(=O)c2ccco2)c(OCc2cc(=O)n3cc(C)sc3n2)c1 | 0% | 2% | 1% | · | -20% | i
COC(=O)c1sccc1NC(=O)CSc1ccccc1NS(=O)(=O)c1ccc(Cl)cc1 | 10µM* | -30% | -16% | 0% | -6% | -14%[57.5 µM]
O=C(Nc1ccccc1)Nc1cccc2cccnc12 | 10µM* | 11% | -13% | 1% | -4% | -24%
O=C(c1ccc(Cl)cc1)C1CCN(C(=O)C2CC2)CC1 | -18% | 4% | 4% | -4% | 14µM* | -5%
O=C(NCc1ccccn1)c1cc(-c2ccc(-c3ccccc3)cc2)nc2ccccc12 | 2µM* | -3% | -8% | 3% | -9% | -35%
CN(C)c1ccc(-c2ccnc3c2CC(C)(C(=O)NCc2cccs2)O3)cc1 (stereo not given) | ? | · | ? | -1% | · | -23%
SMILES | GLP-1R inv ag | RGS4 inhibitor | GLP1R cytotox | GLP1R ag | KAT2A inh | PTHR1 agonist
Cc1ccc(S(=O)(=O)N[C@@H](Cc2ccccc2)C(=O)CCl)cc1 | -31% | 7.5µM* | ? | -4% | -19% | -88%
O=C(CNc1ccc(Br)cc1)Nc1ccc(S(=O)(=O)N2CCCC2)cc1 | 10µM* | 6% | -27% | -15% | -6% | -10%
S=C(NCCSCc1ccc(Cl)c(Cl)c1)Nc1ccccc1 | ? | -36% | ? | -6% | · | i
CN(C)c1cccc(N(C)C)c1CNC(=O)NC(=O)c1c(F)cccc1F | 10µM* | -22% | 2% | -4% | ? | i
COc1ccc(/C=C2\SC(=S)N(CC(=O)NC3C=CS(=O)(=O)C3)C2=O)cc1 (stereo not given) | 31% | -23% | -11% | 0% | -1% | i
CCC(C)[C@H](NS(=O)(=O)c1ccc(F)cc1Br)C(=O)OC (stereo not given in full) | -16% | -7% | 1% | 2% | · | i
O=C(NCCc1ccccc1)C1CCN(S(=O)(=O)c2cccc3nonc23)CC1 | 3% | -5% | -8% | -31% | -4%[0.501 µM] | i
CC(=O)NC1[C@H]([C@H](O)[C@H](O)CO)OC(C(=O)O)=C[C@H]1N=C(N)N (stereo not given in full) | · | · | · | 7% | -20% | ·
O=C1N=C(N2CCOCC2)S/C1=C/c1ccc(-c2ccc(F)cc2)o1 | 19% | -30% | 18% | 5% | 22µM* | -2%
CCN(CC)CC(O)COC(c1ccccc1)c1ccccc1 (stereo not given) | -37% | 6% | 11% | -4% | -2% | i
O=C(CN1CCCCCCC1)NC(=O)NC1CCCCC1 | 4µM* | 10% | 1% | 5% | -3% | i
Cc1ccccc1/C=C/C12NC(=O)CN1c1ccccc1C2(C)C (stereo not given) | ? | 3% | -4% | 1% | -7% | -14%
CCN(CCNCC(O)COCc1ccc(Cl)cc1)c1cccc(C)c1 (stereo not given) | 10µM* | -27% | ? | 0% | 1% | -9%
O=c1[nH][nH]c2c1[C@H](c1ccc(F)cc1)O[C@H](C1CCCCC1)C2 | 2.8µM* | · | 4% | 0% | · | -12%
CC(=O)Nc1ccc(OCC(=O)N2CCC(Cc3ccccc3)CC2)cc1 | 13µM* | 9% | -1% | 7% | -3% | -36%
COc1ccc(OC)c(-c2csc(N3CCC(c4ccccc4)CC3)n2)c1 | 12%[0.307 µM] | 14% | 10%[0.307 µM] | 7% | -4% | i
OC[C@@H]1CN(Cc2ccc3c(c2)OCO3)C[C@H](n2cnc3c(NC4CCC4)ncnc32)O1 | 14% | · | 1% | 1% | · | -16%

Compound activity from PubChem BioAssay.
